# Measured values from PubChem BioAssay (EPA / NIEHS).
# Activity calls are given as the source filed them. How the source made its calls: active means hit-call score of the fitted dose curve at least 0.9, where 1 is the maximum; inactive means score below 0.9.
# Experiment: ATG_TCF_b_cat_CIS: Attagene CIS-FACTORIAL HepG2 Assay for human T-Cell-Factor with beta-catenin (TCF/b-cat) (AID 2282965)
# Conditions: HepG2 TCF/beta-catenin cis-reporter transcription, actives raise or lower the signal
# Protocol: ATG_CIS is a cell-based, multiplexed-readout assay that uses HepG2, a human liver cell line, with measurements taken at 24 hours after chemical dosing in a 24-well plate.ATG_TCF_b_cat_CIS is one of 52 assay component(s) measured or calculated from the ATG_CIS assay. It is designed to make measurements of mRNA induction, a form of inducible reporter, as detected with fluorescence intensity signals by Reverse transcription polymerase chain reaction (RT-PCR) and Capillary electrophoresis technology.Data from the assay component ATG_TCF_b_cat_CIS was analyzed into 1 assay endpoint. This assay endpoint, ATG_TCF_b_cat_CIS, was analyzed with bidirectional fitting relative to DMSO as the negative control and baseline of activity. Using a type of inducible reporter, measures of mRNA for gain or loss-of-signal activity can be used to understand the reporter gene at the transcription factor-level as they relate to the gene TCF7 and TCF7L2 and LEF1 and TCF7L1. Furthermore, this assay endpoint can be referred to as a primary readout, because this assay has produced multiple assay endpoints where this one serves a reporter gene function. To generalize the intended target to other relatable targets, this assay endpoint is annotated to the dna binding intended target family, where the subfamily is HMG box protein.
# Human liver HepG2 cells are transiently transfected with multiple reporter transcription units (MRTUs) in 6-well plates using FuGene 6 reagent (Roche; 3 ml FuGene/1 mg DNA). The MRTU constructs are regulated by a cis-regulating element (promoter). […] A major difference between the CIS and TRANS system is that in CIS activities of endogenous TFs are measured, whereas the TRANS assay evaluates changes in activities of exogenous, chimeric NR-Gal4 proteins. […] At the end of 24 hour incubation, total RNA was isolated using TriZol reagent (Invitrogen). The isolated RNA is then reverse-transcribed using oligo(dT) primer and Mo-MLV reverse transcriptase (Invitrogen) with DNAse I (Ambion) treatment for 30 min. The one-tenth of the produced cDNA was amplified by PCR using Taq DNA polymerase (Invitrogen) and two reporter sequence-specific primers. The PCR products were fluorescently labeled by primer extension with 6-arboxyfluorescein (6-FAM) 5'-labeled reporter sequence-specific primer (2 min at 95 C, 20 s at 68 C and 10 min at 72 C) and these products were digested with 5U of HpaI (New England Biolabs) for 2h at 37 C. The fragments were purified using Qiaquick PCR columns (Qiagen), analyzed on an ABI 3130xL genetic analyzer (Applied Biosystems) with peak positions identified by using a set of X-rhodamine (ROX)-labeled MapMarker1000 molecular weight standards (BioVentures). The raw capillary electrophoresis data was processed using Attagraph software (Attagene).
row,SMILES,outcome
1,CNC(=O)N(C)c1nnc(C(C)(C)C)s1,inactive
2,COC(=O)NC(=S)Nc1ccccc1NC(=S)NC(=O)OC,inactive
3,COc1ccc(-c2ccccc2)cc1NNC(=O)OC(C)C,inactive
4,CC(C)C1(C)N=C(c2ncccc2C(=O)O)NC1=O (stereo not given),inactive
5,COP(=S)(OC)Oc1ccc([N+](=O)[O-])c(C)c1,inactive
6,CCOc1cc(C(C)(C)C)ccc1C1COC(c2c(F)cccc2F)=N1 (stereo not given),inactive
7,CN=C=S,inactive
8,Cc1cnc(C2=NC(C)(C(C)C)C(=O)N2)c(C(=O)O)c1 (stereo not given),inactive
9,COCC(=O)N(c1c(C)cccc1C)C(C)C(=O)OC (stereo not given),inactive
10,CC1(C)CON(Cc2ccccc2Cl)C1=O,inactive
11,Cn1c(-c2ccccc2)cc(-c2ccccc2)[n+]1C,inactive
12,CCOP(=O)(OCC)Oc1nc(Cl)c(Cl)cc1Cl,inactive
13,CC(C)(C)C(=O)C(Oc1ccc(Cl)cc1)n1cncn1 (stereo not given),inactive
14,CC(C)Oc1cccc(NC(=O)c2ccccc2C(F)(F)F)c1,inactive
15,COC(=O)c1c(C(F)F)nc(C(F)(F)F)c(C2=NCCS2)c1CC(C)C,inactive
16,CCCCOCN(C(=O)CCl)c1c(CC)cccc1CC,inactive
17,Clc1cccc(C(Cl)(Cl)Cl)n1,inactive
18,CC(C)=CC1C(C(=O)OCc2coc(Cc3ccccc3)c2)C1(C)C (stereo not given),inactive
19,CC(C)Nc1nc(Cl)nc(NC(C)C)n1,inactive
20,CC(C)N1C(=O)N(c2ccccc2)CSC1=NC(C)(C)C,inactive

row,SMILES,outcome
1,O=c1n(Cl)c(=O)n(Cl)c(=O)n1Cl,inactive
2,COCC(C)N(C(=O)CCl)c1c(C)csc1C (stereo not given),inactive
3,O=C(O)c1c(Cl)ccc2cc(Cl)cnc12,inactive
4,CSC(=O)c1c(C(F)F)nc(C(F)(F)F)c(C(=O)SC)c1CC(C)C,inactive
5,CCCC(=NOCC)C1=C(O)CC(CC(C)SCC)CC1=O (stereo not given),inactive
6,O=P(O)(O)CCCl,inactive
7,CCNP(=S)(OC)O/C(C)=C/C(=O)OC(C)C (stereo not given),inactive
8,N#Cc1c(Cl)cccc1Cl,inactive
9,Cc1ccc(N=CN(C)C=Nc2ccc(C)cc2C)c(C)c1,inactive
10,CCSC(=O)N1CCCCCC1,inactive
11,COc1cc(Cl)c(OC)cc1Cl,inactive
12,Nc1cnn(-c2ccccc2)c(=O)c1Cl,inactive
13,CCCCC(C#N)(Cn1cncn1)c1ccc(Cl)cc1 (stereo not given),inactive
14,CCOP(=S)(OCC)Oc1nc(Cl)n(C(C)C)n1,inactive
15,C=CCOC(=O)C(C)(C)OC(=O)c1cc(-n2c(=O)cc(C(F)(F)F)n(C)c2=O)ccc1Cl,inactive
16,Nc1c(Cl)c(Cl)nc(C(=O)O)c1Cl,inactive
17,CS(=O)(=O)c1ccc(C(=O)C2C(=O)CCCC2=O)c([N+](=O)[O-])c1,inactive
18,N#CN=C1SCCN1Cc1ccc(Cl)nc1,inactive
19,CC1(C)C(C(=O)OC(C#N)c2cccc(Oc3ccccc3)c2)C1(C)C (stereo not given),inactive
20,CCCCC(O)(Cn1cncn1)c1ccc(Cl)cc1Cl (stereo not given),inactive
